Several values for one entry are separate records, joined by “and”; a condition that tells them apart may be missing. Equal entries are not always repeated. The whole screen tested about 5,500 compounds, of which about 2,000 (36%) were called active. Roughly 18% stayed inconclusive and do not appear here. No stated cut-off is given here; in the data, active means normalized growth mostly below about 0.91 (no sharp cut-off); inconclusive means no clear call, values can overlap the other calls; inactive means mostly above about 0.92. Some of the results follow.
Test: chemical genetic growth profiling, strain panel (AID 1159580);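 further: tested at 20 µM; growth read once vehicle control cultures reached saturation at 30 °C; 1 = growth at the plate median or of vehicle wells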
Details: S. cerevisiae deletion strains, growth OD

Measured: normalized growth

Cn1c(=O)[nH]c2ncn(C)c2c1=O
inactive: locus YAL013W, strain DEP1, stronger effect = lower value 1.01 | locus YAL021C, strain ccr4, stronger effect = lower value 1.06 | locus YAL026C, strain drs2, stronger effect = lower value 0.985 | locus YAL030W, strain snc1, stronger effect = lower value 0.981 | locus YAL040C, strain CLN3, stronger effect = lower value 0.958 | locus YBL061C, strain skt5, stronger effect = lower value 0.99 | locus YBR009C, strain hhf1, stronger effect = lower value 0.995 | locus YBR021W, strain FUR4, stronger effect = lower value 1.04 | locus YBR023C, strain chs3, stronger effect = lower value 1 | locus YBR171W, strain sec66, stronger effect = lower value 0.95 | locus YBR229C, strain ROT2, stronger effect = lower value 1.01 | locus YBR231C, strain swc5, stronger effect = lower value 0.962 | locus YBR279W, strain paf1, stronger effect = lower value 0.993 | locus YCL011C, strain gbp2, stronger effect = lower value 0.966 | locus YCL016C, strain dcc1, stronger effect = lower value 1.03 | locus YCL029C, strain bik1, stronger effect = lower value 0.996 | locus YCL061C, strain MRC1 (second series), stronger effect = lower value 1.01 | locus YCL061C, strain MRC1, stronger effect = lower value 0.995 | locus YCL069W, strain vba3, stronger effect = lower value 0.968 | locus YCR088W, strain abp1, stronger effect = lower value 0.966 | locus YDL005C, strain med2, stronger effect = lower value 0.962 | locus YDL035C, strain GPR1, stronger effect = lower value 1.02 | locus YDL040C, strain nat1, stronger effect = lower value 0.962 | locus YDL074C, strain BRE1, stronger effect = lower value 1.05 | locus YDL101C, strain DUN1, stronger effect = lower value 1.01 | locus YDL134C, strain PPH21, stronger effect = lower value 1.02 | locus YDL185W, strain tfp1, stronger effect = lower value 0.996 | locus YDL192W, strain arf1, stronger effect = lower value 0.993 | locus YDR001C, strain nth1, stronger effect = lower value 0.968 | locus YDR069C, strain doa4, stronger effect = lower value 0.949 | locus YDR101C, strain arx1, stronger effect = lower value 1 | locus YDR137W, strain rgp1, stronger effect = lower value 0.988 | locus YDR150W, strain NUM1, stronger effect = lower value 1.02 and 0.997 | locus YDR159W, strain sac3, stronger effect = lower value 0.939 | locus YDR162C, strain NBP2, stronger effect = lower value 1 | locus YDR195W, strain ref2 0.95 | locus YDR297W, strain sur2, stronger effect = lower value 0.959 | locus YDR318W, strain mcm21, stronger effect = lower value 0.992 | locus YDR334W, strain swr1, stronger effect = lower value 0.975 | locus YDR335W, strain msn5, stronger effect = lower value 0.978 | locus YDR363W, strain ESC2, stronger effect = lower value 1.01 | locus YDR388W, stronger effect = lower value 0.989 | locus YDR392W, strain spt3, stronger effect = lower value 0.937 | locus YDR502C, strain sam2, stronger effect = lower value 0.993 | locus YEL003W, strain gim4, stronger effect = lower value 0.972 | locus YEL037C, strain rad23, stronger effect = lower value 0.968 | locus YEL061C, strain CIN8 (second series), stronger effect = lower value 0.959 | locus YEL061C, strain CIN8, stronger effect = lower value 1.01 | locus YER002W, strain NOP16, stronger effect = lower value 1.01 | locus YER015W, strain faa2, stronger effect = lower value 0.98 | locus YER016W, strain bim1, stronger effect = lower value 0.967 | locus YER110C, stronger effect = lower value 0.996 | locus YER111C, strain swi4, stronger effect = lower value 0.98 | locus YER155C, strain BEM2 (second series), stronger effect = lower value 0.959 | locus YER155C, strain BEM2, stronger effect = lower value 1.02 | locus YER167W, strain BCK2, stronger effect = lower value 1.01 | locus YFR010W, strain ubp6, stronger effect = lower value 0.962 | locus YGL078C, strain dbp3, stronger effect = lower value 0.989 | locus YGL086W, strain mad1, stronger effect = lower value 1 | locus YGL167C, strain pmr1, stronger effect = lower value 0.982 | locus YGL173C, strain kem1, stronger effect = lower value 0.97 | locus YGL227W, strain vid30, stronger effect = lower value 0.967 | locus YGL240W, strain doc1, stronger effect = lower value 0.958 | locus YGL248W, strain PDE1, stronger effect = lower value 1.01 | locus YGL253W, strain hxk2, stronger effect = lower value 0.958 | locus YGR078C, strain PAC10, stronger effect = lower value 1.02 and 0.978 | locus YGR135W, strain pre9, stronger effect = lower value 0.992 | locus YGR229C, strain SMI1, stronger effect = lower value 1.02 | locus YGR252W, strain gcn5, stronger effect = lower value 0.981 | locus YHR013C, strain ard1, stronger effect = lower value 0.986 | locus YHR027C, strain rpn1, stronger effect = lower value 0.98 | locus YHR030C, strain SLT2, stronger effect = lower value 1 | locus YHR079C, strain IRE1 (second series), stronger effect = lower value 0.987 | locus YHR094C, strain hxt1, stronger effect = lower value 0.992 | locus YHR129C, strain ARP1, stronger effect = lower value 1.02 | locus YHR142W, strain chs7, stronger effect = lower value 0.987 | locus YHR200W, strain rpn10, stronger effect = lower value 0.993 | locus YIL066C, strain RNR3, stronger effect = lower value 1.01 | locus YIL073C, strain SPO22, stronger effect = lower value 1 | locus YIL125W, strain kgd1, stronger effect = lower value 0.994 | locus YIR030C, strain dcg1, stronger effect = lower value 1 | locus YJL092W, strain hpr5, stronger effect = lower value 0.971 | locus YJL095W, strain BCK1 (second series), stronger effect = lower value 0.973 | locus YJL095W, strain BCK1, stronger effect = lower value 1.02 | locus YJL115W, strain asf1, stronger effect = lower value 0.969 | locus YJL129C, strain trk1, stronger effect = lower value 0.967 | locus YJL134W, strain LCB3, stronger effect = lower value 1 | locus YJL154C, strain vps35, stronger effect = lower value 0.969 | locus YJL164C, strain tpk1, stronger effect = lower value 1 | locus YJL166W, strain qcr8, stronger effect = lower value 0.972 | locus YJL168C, strain set2, stronger effect = lower value 0.99 | locus YJL187C, strain SWE1 (second series), stronger effect = lower value 1.01 | locus YJL187C, strain SWE1, stronger effect = lower value 0.986

Source: PubChem BioAssay AID1159580 (chemical genetic matrix, 2015)
